Experimental data from PubChem BioAssay.
A number with no mark means an inactive call. No rule for the calls is given here.

target: Pantothenate synthetase (Mycobacterium tuberculosis (strain ATCC 25618 / H37Rv)) (UniProt P9WIL5); experiment: Coupled enzyme confirmation of inhibitors against recombinant Mtb PanC (AID 375); settings: coupled enzyme assay; at 10 µM, active compounds read high;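 also: 0% = full reaction with vehicle and 100% = no enzyme background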
Sequence (P9WIL5 whole entry, looked up): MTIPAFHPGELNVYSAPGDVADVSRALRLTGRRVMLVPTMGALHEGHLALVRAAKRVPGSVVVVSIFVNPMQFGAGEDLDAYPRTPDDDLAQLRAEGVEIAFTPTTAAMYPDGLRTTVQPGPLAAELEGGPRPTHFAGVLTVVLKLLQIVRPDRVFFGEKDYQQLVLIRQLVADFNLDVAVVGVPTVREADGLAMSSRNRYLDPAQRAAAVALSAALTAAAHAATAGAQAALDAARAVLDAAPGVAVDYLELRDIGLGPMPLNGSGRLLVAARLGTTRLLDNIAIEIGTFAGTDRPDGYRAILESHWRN

Compared with `O=C1CCc2cc(S(=O)(=O)N3CCC(C(=O)Nc4nccs4)CC3)ccc2N1`, `O=C(c1ccc2c(c1)c(=O)oc1ccccc12)N1CCCCC1` is higher in inhibition: 4% for the first, 6% for the second.

First: Cc1ccc(N2CC(C(=O)Nc3ccc4c(c3)OCO4)CC2=O)cc1 (configuration not stated)
Second: COc1ccc(CN(C(=O)CN2C(=O)COc3ccccc32)C2CCCC2)c(OC)c1
The inhibition of the first is higher: 6% for the first, 0% for the second.

`c1c2c(cc3sc(N4CCCCC4)nc13)OCCO2` and `Cc1nc2ccccn2c1P(=O)(N1CCCCC1)N1CCCCC1` are the same in inhibition: 4% for the first, 4% for the second.

First: Cc1c(NC(=O)C(C)Oc2ncnc3ccccc23)c(=O)n(-c2ccccc2)n1C (configuration not stated)
Second: Cc1cc2c(=O)n(Cc3ccco3)c(SCC(=O)NCc3ccco3)nc2s1
The inhibition of the first is lower: 0% for the first, 3% for the second.

Going from `CCOc1ccccc1N1CCN(c2nc(N)c(C#N)c(CC#N)c2C#N)CC1` to `Oc1cnc2ccccc2c1CN1CCOCC1`, the inhibition rises from 0% to 4%.

Going from `C=CCN1C(=O)CS/C1=N/c1nccs1` to `CC(=O)c1cc(C#N)c(SCC(=O)OC(C)C)nc1C`, the inhibition rises from 0% to 4%.

`COC(=O)c1ccc(NC(=O)CN2CCCC2)cc1` and `CCC(=O)OC1(C#CCOc2ccc(OC)cc2)CCN(C)CC1` are the same in inhibition: 0% for the first, 0% for the second.

Compared with `O=C(CSc1nc(-c2ccco2)cc(C(F)(F)F)n1)NCCCn1ccnc1`, `COCCCNC(=O)CCc1nc2cccnc2n1Cc1ccc(OC)cc1` is lower in inhibition: 8% for the first, 0% for the second.

`COc1ccc(CN(C(=O)c2ccccc2OC)C2CCS(=O)(=O)C2)cc1` (configuration not stated) showed an inhibition of 0%.
